Measurements as given in PubChem BioAssay.
Activity calls are given as the source filed them. No stated cut-off is given here; in the data, active means inhibition above about 28%; inactive means the rest.

experiment: StAR promoter reporter inhibitors, counter-screen for LRH-1 inverse agonist project, cell-based, luminescence, high throughput (AID 651611); details: StAR promoter luciferase reporter counterscreen, at 3.6 µM, hits give high values

Row | SMILES | inhibition
1 | COc1ccc(-c2coc3c(C(=O)NCc4ccc(OC)c(OC)c4)cccc23)c(C)c1 | 28% (active)
2 | COc1ccc(CC(=O)Nc2cccc(S(=O)(=O)N3CCCCCC3)c2)cc1OC | 20.2% (inactive)
3 | Clc1ccc(-c2nnc(CSc3nnc(-c4cccs4)n3Cc3ccccc3)o2)cc1 | 5.56% (inactive)
4 | O=C(CSc1nnc(Cn2nnc3ccccc32)o1)N(Cc1ccc(F)cc1)c1ccccc1 | 24.2% (inactive)
5 | CC(C)C(=O)NC(c1ccc(Cl)cc1Cl)c1ccc2cccnc2c1O (configuration not stated) | 48.2% (active)
6 | Cc1ccc(S(=O)(=O)CC2CSc3nc4ccccc4n32)cc1 (configuration not stated) | 22.6% (inactive)
7 | O=C(Nc1nonc1NC(=O)c1cccs1)c1cccs1 | 30.2% (active)
8 | CCN(CC)C1=CC(=[N+]2CCCC2)CC(C)(C)C1 | 17.4% (inactive)
9 | CCCOc1ccc(Cc2c(Cl)nc(SC)nc2NC)cc1 | 4.85% (inactive)
10 | COc1cccc2c1C(=O)c1c(O)c3c(c(O)c1C2=O)CC(O)(C(C)=O)CC3OC1CC(O)C(O)C(C)O1 (configuration not stated) | 29.2% (active)
11 | CCN(CC)S(=O)(=O)c1cc(NC(=O)CNc2cccc(S(=O)(=O)N3CCCC3)c2)ccc1C | 21.6% (inactive)
12 | Fc1ccc(NC(=S)N2CCCN(c3ccc(C(F)(F)F)cn3)CC2)c(F)c1 | 26.6% (inactive)
